Screening results: PubChem, National Center for Advancing Translational Sciences (NCATS)
Shown are actives, neighbours in structure and some others; about 13% of the full set was active somewhere.
HCV inh: HCV inhibition; Huh7.5.1 HCVcc-Cre infection, luciferase reporter, 44 h; Potency, µM (highest dose often 41.8 µM), hits mostly inhibitors; hit rate 3.4% among 340,000; active = well fitted inhibition curve with a large enough effect; inconclusive = small, poorly fitted or top-dose-only effect, or another doubt; inactive = no such curve, though single readings can be large or run the other way
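Seed cells (1,000/well) for 4 h; treat with compound and infect with HCVcc-Cre, moi about 0.5. Incubate 44 h, then detect luciferase activity.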
Lassa entry inh: Lassa virus entry inhibition; Lassa virus pseudotype entry inhibition, cell reporter; hit rate 1.2% among 300,000; Potency, µM (top dose mostly 37.9 µM), hits mostly inhibitors; AID 540256; calls by dose curve; tested in HEK293 cells; also: nearly all actives have a fitted effect of over 50% in size
FMDV inh: antivirals against foot and mouth disease virus | hit rate 1.2% among 410,000 | Potency, µM (highest dose often 57.9 µM), usual class: inhibitors | FMDV antiviral cell-based qHTS; calls by dose curve; tested in HEK293T cells; also: read-out not given here; nearly all actives have a fitted effect of over 45% in size
Cycloheximide cs: counter-screen hit for Shiga toxin inhibitors, cycloheximide. cell reporter, cycloheximide protein synthesis inhibition counterscreen. max response, %. hit rate 12% among 300,000. AID 2314; in the data active = max response mostly above about 13%, no sharp cut-off; inactive = mostly below about 14%; also: read at 38.3 µM for the half of the compounds with a filed dose
Shiga toxin inh: Shiga toxin inhibition | Vero cells, Shiga toxin protein synthesis inhibition reporter | inhibition, % at 38.7 µM | hit rate 9.2% among 290,000; in the data active = inhibition mostly above about 28%, no sharp cut-off; inactive = mostly below about 43%
MARV entry inh: blocks Marburg virus binding to or entry into cells. Potency, µM (top dose mostly 37.8 µM), hits mostly inhibitors. hit rate 1.8% among 300,000. Marburg virus pseudotyped entry inhibition, cell reporter; calls by dose curve; tested in HEK293 cells
A number is an active result; i = inactive; ? = inconclusive; nt = no result given; + = active, no number.

SMILES	HCV inh	Lassa entry inh	FMDV inh	Cycloheximide cs	Shiga toxin inh	MARV entry inh
Cc1ccccc1C(=O)NNC(=O)c1ccc2nc[nH]c2c1	i	i	i	nt	nt	?
CC(C)Cn1c(N)c(C(=O)COC(=O)c2ccc(O)cc2)c(=O)n(C)c1=O	?	nt	i	i	i	nt
O=C(Oc1ccccc1)N1CCOCC1	i	?	i	i	i	?
CSc1nc2ccsc2c(=O)n1-c1ccccn1	i	i	i	i	i	i
Cc1ccc(/C=C/C(=O)N2CCCC(C)C2)cc1 (stereo not given)	i	?	i	64	+	?
O=C(OCCN1CCOCC1)c1cccc(F)c1	i	?	i	i	i	i
Cc1ccc(/C=C/C(=O)Nc2ccc([N+](=O)[O-])cc2)o1	i	i	i	35.5	74.8	i
O=C(c1ccco1)N1CCn2c1nc1ccccc12	i	i	i	29	53	?
COC(=O)c1ccc(C(=O)OC)c(NC2=NS(=O)(=O)c3ccccc32)c1	i	i	i	i	i	i
OC(c1ccc(Cl)cc1Cl)C(Cc1cccnc1)n1cncn1 (stereo not given)	i	i	i	i	i	i
Cc1cc(C(=O)NC2Cc3ccccc3C2)c(C)o1	i	nt	i	57	66	i
Cc1noc(C)c1C(=O)Nc1nc2ccc(Cl)cc2s1	i	nt	i	42	89	nt
CCc1ccccc1NC(=O)CN(C)C(=O)Cn1cc(C(F)(F)F)cc(Cl)c1=O	i	i	i	i	i	i
CC(=O)c1ccccc1NC(=O)c1ccc(N2CCCC2=O)cc1	12.6µM	11.2µM	i	nt	nt	i
O=C(NCCc1ccccc1)c1ccc2nc(CCc3ccccc3)oc2c1	nt	i	i	nt	nt	nt
Cc1c(C(=O)NC(=S)Nc2ccccc2N2CCCC2)cccc1[N+](=O)[O-]	3.5µM	i	?	i	i	i
COc1ccc(/C=N/NC(=O)CSCC(=O)Nc2ccccc2)cc1OC	nt	i	i	i	i	i
O=C(c1ccc(Cl)cc1)N1CCC(=O)N(C(CO)Cc2ccccc2)CC1 (stereo not given)	i	nt	i	nt	nt	nt
O=C(NN=Cc1ccc(N(CCCl)CCCl)cc1)C(=O)c1c[nH]c2ccccc12	?	6.3µM	i	nt	nt	4.5µM
O=C(NC(=S)Nc1ccccc1N1CCCC1)c1ccc([N+](=O)[O-])cc1	?	i	i	i	i	i
COC(=O)CCN(C(=O)c1cc([N+](=O)[O-])cc([N+](=O)[O-])c1)c1ccccn1	i	i	i	i	i	i
Cc1nc(NC(=O)c2ccc(Br)o2)sc1C	i	i	i	45	63	i
COc1ccc(CC(=O)Nc2nc(-c3ccc(OC)c(OC)c3)cs2)cc1OC	5.6µM	?	?	i	i	?
Cn1ncc([N+](=O)[O-])c1C(=O)Nc1ccc(Cl)cc1	i	nt	i	i	i	nt
COc1ccc(-c2cc(C3CCN(Cc4ccc([N+](=O)[O-])cc4)CC3)[nH]n2)cc1	?	i	?	i	i	?
SMILES	HCV inh	Lassa entry inh	FMDV inh	Cycloheximide cs	Shiga toxin inh	MARV entry inh
CCN1C(=O)/C(=C2/C=Cc3ccccc3N2C)OC1=S	i	i	i	37.4	i	?
COC(=O)c1ccc(N2CCN(c3ccccc3)CC2)c(NC(=O)C2CC2)c1	i	i	i	i	i	i
O=C(CC(Sc1ccccc1)c1cccs1)c1ccco1 (stereo not given)	i	i	nt	26	57	i
CC(C)OC(=O)n1c(=S)oc2ccccc21	i	i	nt	44	68	?
O=C(NC(=S)Nc1ccccn1)c1ccccc1	i	nt	i	39.6	68.3	nt
CCCCc1c(C)c2cc(C)ccc2[nH]c1=O	i	i	i	i	i	i
CCn1c(C)nc2cc(C#N)ccc21	i	i	i	i	i	i
COc1ccc(C)cc1N(C(=O)c1snc(C(N)=O)c1N)C(C(=O)NC1CCCCC1)c1ccc(C)o1 (stereo not given)	?	?	i	i	i	11µM
Cc1[nH]n(-c2ccccc2)c(=O)c1N=Nc1nccs1	?	?	i	13.8	i	?
CCOC(=O)c1cc(CC)sc1NC(=O)C1CC1	11.2µM	i	i	i	i	i
COc1ccc(N2CCN(S(=O)(=O)c3ccc4c(c3)NC(=O)CS4)CC2)cc1	i	nt	i	i	i	nt
CC(=O)c1ccc(NC(=O)NCCc2c[nH]c3ccccc23)cc1	nt	i	i	nt	nt	i
Cc1ccc2[nH]c3c(c2c1)CCCC3=O	10µM	i	i	17.1	i	i
COc1cc(-c2nc3ccc4ccccc4c3c3c2CCC3)cc(OC)c1O	?	?	i	i	i	?
CCN(CC)S(=O)(=O)c1ccc2oc(C(=O)NCc3ccc(F)cc3)c(C)c2c1	?	5.8µM	?	i	i	?
COc1ccc(CCNC(=O)c2cc3c(s2)-c2ccccc2OC3)cc1OC	nt	nt	?	nt	nt	i
CN(C(=S)Nc1ccc(Oc2ccccc2)cc1)C1CCCCC1	?	i	i	22.0	i	?
COC(=O)c1ccc(NN=Nc2ccc(C)cc2)cc1	i	?	i	59.4	46.9	i
Cc1ccc(C)c(N2CN(Cc3ccco3)CNC2=S)c1	i	i	i	i	i	i
OCCNCc1cc(Br)ccc1OCc1ccccc1	i	i	i	i	i	?
CN(C(=O)c1ccccc1)c1ccccc1C(=O)NCCc1ccccc1	i	i	i	i	i	i
O=C(OCn1nnc2ccccc2c1=O)c1cn(-c2ccccc2)nc1-c1cccnc1	10µM	i	?	i	i	i
Cc1ccc(OCC(=O)Nc2ccc3c(c2)nc(CCN2CCN(C)CC2)n3C)cc1	i	nt	i	i	i	nt
C=C(Cl)COc1ccc2c(CCCC)cc(=O)oc2c1	?	i	i	25.5	i	i
COc1ccc(C(=O)N2CCC[C@@]3(CCN(C(=O)Nc4cccc(F)c4)C3)C2)cc1	nt	nt	i	nt	nt	nt
SMILES	HCV inh	Lassa entry inh	FMDV inh	Cycloheximide cs	Shiga toxin inh	MARV entry inh
Cc1cnc(C(=O)OC(C)C(=O)Nc2ccc(Oc3ccccc3)cc2)cn1 (stereo not given)	i	nt	i	nt	nt	nt
Cc1nn(C)cc1C1Nc2ccccc2C(=O)N1O (stereo not given)	i	i	i	i	i	i
COc1ccc(/C=C/c2nc(C)c(-c3ccccc3)c(=O)[nH]2)cc1OC	i	nt	i	i	i	nt
Cc1cc2cc(CNC(=O)c3cccs3)ccc2n1C	i	i	i	37.5	55.6	i
COC(=O)c1ccc2c(c1O)C(=O)c1ccccc1C2=O	?	?	i	39.3	64.1	?
Cc1ccc(Cc2c(C(C)(C)C)nc3ccc(Br)cn23)cc1	nt	nt	i	nt	nt	nt
COC(=O)c1ccc(NC(=O)c2ccccc2N(C)S(=O)(=O)c2ccccc2)cc1	i	?	i	16.3	i	i
CN1C(=O)C(=O)/C(=C(/O)c2ccc(Br)cc2)C1c1ccc(Cl)cc1 (stereo not given)	i	i	i	i	nt	i
COCCNC(=S)NN(c1ccccc1)c1ccccc1	i	?	i	i	i	i
Cc1nc2cc(Cl)c(Cl)cc2nc1C	i	i	i	48.3	+	i
